The values that follow come from PubChem BioAssay (EPA / NIEHS).

Structures are written as SMILES. Calls of active or inactive are those of the source. How the source made its calls: active means hit-call score of the fitted dose curve at least 0.9, where 1 is the maximum; inactive means score below 0.9.

Assay [1] in a line: ATG_E_Box_CIS: Attagene CIS-FACTORIAL HepG2 Assay for human Enhancer Box (E-box) (AID 2282936). The settings on record: HepG2 E-box cis-reporter transcription, actives raise or lower the signal. Summed up: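 In this cell-based setup, HepG2 cells bearing transfected promoter-driven reporter units were exposed to chemicals for 24 h; reporter transcripts were amplified, 6-FAM-labelled, cut with HpaI and sized by capillary electrophoresis.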

Assay [2] in a line: ATG_M_61_CIS: Attagene CIS-FACTORIAL HepG2 Assay for M61 Transcription Factor (Internal Marker) (AID 2282937). The settings on record: HepG2 Attagene CIS-FACTORIAL M61 internal marker reporter; actives raise or lower the signal. In outline:
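Fluorescence from labelled cDNA fragments, separated by capillary electrophoresis, quantifies reporter induction. HepG2 cells bearing transiently transfected cis-promoter MRTUs were incubated with test chemical for 24 h; DMSO defined baseline for gain/loss fitting.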

A short description of assay [3]: ATG_EGR_CIS: Attagene CIS-FACTORIAL HepG2 Assay for human Early Growth Response 1 (EGR1) (AID 2282938). The following applies: HepG2 Attagene CIS-FACTORIAL EGR reporter mRNA; actives raise or lower the signal. Summed up: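 Cell-based multiplex transcription assay: HepG2 carrying transfected cis-element reporter units, 24 h chemical treatment. Fluorescence from capillary electrophoresis of RT-PCR products gives mRNA levels; fitting is bidirectional relative to DMSO.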

Assay [4] in a line: ATG_M_19_CIS: Attagene CIS-FACTORIAL HepG2 Assay for M19 Transcription Factor (Internal Marker) (AID 2282939). The following applies: HepG2 Attagene CIS-FACTORIAL M19 internal marker reporter; actives raise or lower the signal. In outline:
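HepG2, MRTU transient transfection, 24 h dosing. Total RNA → RT-PCR → 6-FAM primer extension → HpaI digest → CE fluorescence. Bidirectional curve fit, DMSO negative control.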

Assay [5] is described as follows: ATG_ERE_CIS: Attagene CIS-FACTORIAL HepG2 Assay for Estrogen Response Element (ERE) (AID 2282940). The settings on record: HepG2 ERE cis-reporter, Attagene RNA transcript; actives raise or lower the signal. Summed up:
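After a 24 h chemical treatment, RNA from reporter-transfected HepG2 cells is reverse-transcribed, PCR-amplified and fluorescently labelled. Fragments separated by capillary electrophoresis give reporter signal; DMSO serves as negative control.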

Assay [6] is described as follows: ATG_Ets_CIS: Attagene CIS-FACTORIAL HepG2 Assay for human Erythroblast Transformation Specific (ETS) (AID 2282941). The following applies: HepG2 ETS cis-reporter transcription, actives raise or lower the signal. In outline:
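Multiplexed reporter transcript profiling: HepG2, 24 h treatment, total RNA to cDNA, PCR, 6-FAM labelling, HpaI cut, capillary electrophoresis. Gain- or loss-of-signal fitted against DMSO.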

Assay [7] deals with Hepatocyte nuclear factor 3-beta (Homo sapiens) (UniProt Q9Y261). The assay can be described thus: ATG_FoxA2_CIS: Attagene CIS-FACTORIAL HepG2 Assay for human Forkhead box A2 (FOXA2) (AID 2282942). The settings on record: HepG2 cis-reporter transcription factor activity, 24 h; actives raise or lower the signal. In outline: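 In transiently transfected human HepG2 cells, promoter-driven reporter mRNA levels after 24 h chemical exposure are determined via RT-PCR with capillary electrophoresis. DMSO serves as baseline for bidirectional fitting.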
Chain of Hepatocyte nuclear factor 3-beta (Homo sapiens) (Q9Y261 whole entry, looked up): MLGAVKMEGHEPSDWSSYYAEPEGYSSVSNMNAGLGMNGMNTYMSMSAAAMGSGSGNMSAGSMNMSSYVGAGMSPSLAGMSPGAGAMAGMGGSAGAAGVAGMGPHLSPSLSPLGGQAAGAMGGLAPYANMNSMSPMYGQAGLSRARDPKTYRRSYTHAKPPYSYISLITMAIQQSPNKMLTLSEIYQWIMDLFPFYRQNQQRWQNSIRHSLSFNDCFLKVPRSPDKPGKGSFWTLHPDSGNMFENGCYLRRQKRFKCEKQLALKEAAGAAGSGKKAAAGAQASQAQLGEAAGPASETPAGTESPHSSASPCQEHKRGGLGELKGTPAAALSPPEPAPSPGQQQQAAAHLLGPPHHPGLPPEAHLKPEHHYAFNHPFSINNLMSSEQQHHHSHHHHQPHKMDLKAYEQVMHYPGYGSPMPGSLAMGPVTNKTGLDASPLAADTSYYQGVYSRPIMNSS

Assay [8] in a line: ATG_FoxO_CIS: Attagene CIS-FACTORIAL HepG2 Assay for human Forkhead box O (FoxO) (AID 2282943). The settings on record: HepG2 Attagene cis-reporter, FoxO element, mRNA; actives raise or lower the signal. Summed up:
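Read-out: fluorescence of 6-FAM-labelled reporter cDNA fragments resolved by capillary electrophoresis. Transiently transfected HepG2 cells were dosed for 24 h; activity fitted in both directions relative to DMSO controls.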

The target in assay [9] is Bile acid receptor (Homo sapiens) (UniProt Q96RI1). The assay can be described thus: ATG_IR1_CIS: Attagene CIS-FACTORIAL HepG2 Assay for human Nuclear Receptor Subfamily 1 Group H Member 4 (NR1H4), IR1 submotif (AID 2282946). The following applies: IR1 reporter transcription, actives raise or lower the signal. Summed up: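 Fluorescence of capillary-separated, HpaI-digested RT-PCR reporter products gave IR1-element mRNA induction in HepG2 cells 24 h after dosing. Endogenous transcription factors drove the cis-regulated reporters; activity was fitted bidirectionally against DMSO.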
Chain of Bile acid receptor (Homo sapiens) (Q96RI1 whole entry, looked up): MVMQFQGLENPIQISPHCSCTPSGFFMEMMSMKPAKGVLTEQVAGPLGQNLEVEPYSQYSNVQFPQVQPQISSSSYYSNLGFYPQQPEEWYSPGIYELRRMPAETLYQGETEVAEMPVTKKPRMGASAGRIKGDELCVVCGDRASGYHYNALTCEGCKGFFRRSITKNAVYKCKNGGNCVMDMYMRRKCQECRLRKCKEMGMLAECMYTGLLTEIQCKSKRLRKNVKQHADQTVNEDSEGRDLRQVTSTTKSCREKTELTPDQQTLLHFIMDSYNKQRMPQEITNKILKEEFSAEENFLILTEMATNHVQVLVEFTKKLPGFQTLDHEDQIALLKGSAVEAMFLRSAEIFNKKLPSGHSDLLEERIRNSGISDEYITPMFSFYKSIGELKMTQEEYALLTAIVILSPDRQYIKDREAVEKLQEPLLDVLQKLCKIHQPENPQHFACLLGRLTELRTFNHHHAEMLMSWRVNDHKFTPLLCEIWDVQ

Assay [10] is described as follows: ATG_ISRE_CIS: Attagene CIS-FACTORIAL HepG2 Assay for human Interferon Regulatory Factor 1 (IRF1) binding to an Interferon-Stimulated Response Element (ISRE) (AID 2282948). The following applies: HepG2 ISRE cis-reporter (Attagene), mRNA transcription readout; actives raise or lower the signal. In outline: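 Signal reflects induction or loss of ISRE-linked reporter mRNA in transiently transfected HepG2 cells after a 24 h treatment, detected by fluorescent RT-PCR fragments on capillary electrophoresis and normalised to DMSO.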

Assay [11] in a line: ATG_M_32_CIS: Attagene CIS-FACTORIAL HepG2 Assay for M32 Transcription Factor (Internal Marker) (AID 2282949).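 Further: background control marker of the multiplexed CIS panel rather than a real target.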 The settings on record: HepG2 Attagene cis-factorial M32 reporter, mRNA; actives raise or lower the signal. Summed up:
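HepG2 transfectants (cis-regulated reporter transcription units) dosed 24 h. Reporter mRNA by RT-PCR plus CE, analysed as gain or loss relative to DMSO.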

Assay [12] is described as follows: ATG_M_06_CIS: Attagene CIS-FACTORIAL HepG2 Assay for M06 Transcription Factor (Internal Marker) (AID 2282950). The following applies: HepG2 Attagene CIS-FACTORIAL M06 internal marker reporter; actives raise or lower the signal. In outline: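 Measured 24 h post-dosing in transiently transfected HepG2 cells, this internal-marker endpoint reports reporter mRNA via RT-PCR with fluorescent primer extension and capillary electrophoresis. DMSO served as negative control and baseline for bidirectional fitting.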

Assay [13] has as its target Hypoxia-inducible factor 1-alpha (Homo sapiens) (UniProt Q16665). The assay is described as follows: ATG_HIF1a_CIS: Attagene CIS-FACTORIAL HepG2 Assay for human Hypoxia Inducible Factor 1 (HIF1A) (AID 2282951). The following applies: HepG2 Attagene cis-factorial HIF1a reporter transcription; actives raise or lower the signal. Summed up:
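In this multiplexed cell assay, HepG2 cells bearing transfected cis reporters are dosed for 24 h and reporter mRNA is read by RT-PCR plus capillary electrophoresis; signal increases and decreases are both scored against DMSO.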

Assay [14] concerns the target Hepatocyte nuclear factor 6 (Homo sapiens) (UniProt Q9UBC0). The assay is described as follows: ATG_HNF6_CIS: Attagene CIS-FACTORIAL HepG2 Assay for human Hepatocyte Nuclear Factor 6 (HNF6) (AID 2282952). The following applies: HepG2 Attagene cis-factorial HNF6 reporter transcription; actives raise or lower the signal. Summed up: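 Endogenous factor activity read in transiently transfected HepG2 via promoter-regulated reporter transcripts. RNA harvested 24 h post-dosing, reverse-transcribed, PCR-amplified, FAM-labelled, HpaI-digested and resolved by capillary electrophoresis; fitted in both directions against DMSO.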

Assay [15] deals with Heat shock factor protein 1 (Homo sapiens) (UniProt Q00613). The assay can be described thus: ATG_HSE_CIS: Attagene CIS-FACTORIAL HepG2 Assay for human Heat Shock Transcription Factor 1 (HSE) (AID 2282953). The following applies: HepG2 HSE cis-reporter, Attagene RNA transcription; actives raise or lower the signal. Summed up:
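Reporter mRNA induction in HepG2 is measured 24 h after dosing, using transiently transfected multiplexed cis-regulated reporter units. Signal comes from capillary electrophoresis of labelled RT-PCR products, with DMSO as negative control.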

Assay [16] can be described thus: ATG_MRE_CIS: Attagene CIS-FACTORIAL HepG2 Assay for human Metal Responsive Element (MRE) (AID 2282954). The settings on record: HepG2 MRE cis-reporter transcription, Attagene multiplex; actives raise or lower the signal. Summed up: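 Measured here is mRNA induction from an MRE cis-element reporter in HepG2 after 24 h, quantified by fluorescence of labelled RT-PCR products on capillary electrophoresis; gain- and loss-of-signal fits use DMSO as baseline.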

The nature of assay [17]: ATG_PBREM_CIS: Attagene CIS-FACTORIAL HepG2 Assay for human Phenobarbital-responsive Enhancer Module (PBREM) (AID 2282955). The following applies: HepG2 PBREM cis-reporter, Attagene multiplexed transcription; actives raise or lower the signal. In outline: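 After a 24 h incubation with test chemical, transfected HepG2 cells yield total RNA; reporter-specific RT-PCR products are fluorescently labelled, HpaI-digested and resolved by capillary electrophoresis against ROX size standards.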

The nature of assay [18]: ATG_GATA_CIS: Attagene CIS-FACTORIAL HepG2 Assay for human GATA Binding Protein (AID 2282944). The following applies: HepG2 GATA cis-element reporter, Attagene multiplex mRNA; actives raise or lower the signal. Summed up:
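Cells: HepG2, transiently transfected with cis-regulated reporter transcription units. Exposure: 24 h. Detection: RT-PCR plus capillary electrophoresis of FAM-labeled fragments. Analysis: bidirectional, DMSO as baseline.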

The nature of assay [19]: ATG_GLI_CIS: Attagene CIS-FACTORIAL HepG2 Assay for human Zinc Finger Protein GLI1 (AID 2282945). The settings on record: HepG2, Attagene cis-factorial reporter mRNA, GLI element; actives raise or lower the signal. Summed up: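 Transiently transfected HepG2 cells report endogenous transcription factor activity via cis-element-driven reporter units. After 24 h compound exposure, reporter mRNA was measured by RT-PCR with capillary electrophoresis; bidirectional fitting against DMSO baseline.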

Assay [20] can be described thus: ATG_GRE_CIS: Attagene CIS-FACTORIAL HepG2 Assay for human Glucocorticoid Response Elements (GRE) (AID 2282947). The following applies: HepG2 GRE cis-reporter, Attagene multiplex mRNA; actives raise or lower the signal. Summed up: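 Fluorescence intensity of reporter-specific cDNA fragments, separated by capillary electrophoresis, provides the signal. Constructs carry cis-regulating promoters in transiently transfected HepG2 liver cells; 24 h incubation; fitting is bidirectional against DMSO.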

Chain of Hypoxia-inducible factor 1-alpha (Homo sapiens) (Q16665 whole entry, looked up): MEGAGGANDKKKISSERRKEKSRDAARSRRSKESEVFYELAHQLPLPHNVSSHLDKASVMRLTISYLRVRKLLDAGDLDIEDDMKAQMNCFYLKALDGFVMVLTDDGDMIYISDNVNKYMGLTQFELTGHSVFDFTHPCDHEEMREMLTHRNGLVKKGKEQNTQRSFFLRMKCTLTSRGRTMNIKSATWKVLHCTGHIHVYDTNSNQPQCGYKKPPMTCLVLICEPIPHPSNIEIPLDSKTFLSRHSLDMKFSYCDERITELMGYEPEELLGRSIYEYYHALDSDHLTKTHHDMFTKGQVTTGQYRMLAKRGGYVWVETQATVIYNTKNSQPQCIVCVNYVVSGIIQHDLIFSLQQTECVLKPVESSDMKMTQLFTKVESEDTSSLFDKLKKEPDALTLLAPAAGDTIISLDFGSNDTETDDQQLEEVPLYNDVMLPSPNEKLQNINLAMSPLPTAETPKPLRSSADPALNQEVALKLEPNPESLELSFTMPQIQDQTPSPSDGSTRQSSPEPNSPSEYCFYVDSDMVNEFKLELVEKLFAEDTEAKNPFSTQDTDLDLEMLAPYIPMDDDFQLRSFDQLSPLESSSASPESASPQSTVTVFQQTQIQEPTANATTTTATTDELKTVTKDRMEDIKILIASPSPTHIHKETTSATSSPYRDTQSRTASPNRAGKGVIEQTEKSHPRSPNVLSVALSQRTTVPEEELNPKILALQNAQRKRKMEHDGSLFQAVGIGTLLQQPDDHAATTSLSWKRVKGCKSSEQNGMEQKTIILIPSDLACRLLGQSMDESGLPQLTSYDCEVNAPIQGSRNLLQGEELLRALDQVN
Chain of Heat shock factor protein 1 (Homo sapiens) (Q00613 whole entry, looked up): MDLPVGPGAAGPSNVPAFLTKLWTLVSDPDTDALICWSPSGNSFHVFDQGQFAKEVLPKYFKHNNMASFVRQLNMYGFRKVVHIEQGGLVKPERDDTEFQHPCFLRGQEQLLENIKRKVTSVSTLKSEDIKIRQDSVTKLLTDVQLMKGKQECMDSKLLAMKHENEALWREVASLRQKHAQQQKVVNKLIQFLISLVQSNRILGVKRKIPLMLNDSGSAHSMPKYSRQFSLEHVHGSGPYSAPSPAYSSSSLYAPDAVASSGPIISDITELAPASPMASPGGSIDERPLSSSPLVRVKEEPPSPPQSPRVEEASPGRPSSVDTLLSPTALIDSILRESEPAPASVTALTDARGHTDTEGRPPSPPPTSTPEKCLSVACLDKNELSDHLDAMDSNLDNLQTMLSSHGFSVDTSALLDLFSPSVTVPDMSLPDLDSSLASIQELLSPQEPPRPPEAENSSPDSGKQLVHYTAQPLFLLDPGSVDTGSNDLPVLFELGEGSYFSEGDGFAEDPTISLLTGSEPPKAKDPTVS
Chain of Hepatocyte nuclear factor 6 (Homo sapiens) (Q9UBC0 whole entry, looked up): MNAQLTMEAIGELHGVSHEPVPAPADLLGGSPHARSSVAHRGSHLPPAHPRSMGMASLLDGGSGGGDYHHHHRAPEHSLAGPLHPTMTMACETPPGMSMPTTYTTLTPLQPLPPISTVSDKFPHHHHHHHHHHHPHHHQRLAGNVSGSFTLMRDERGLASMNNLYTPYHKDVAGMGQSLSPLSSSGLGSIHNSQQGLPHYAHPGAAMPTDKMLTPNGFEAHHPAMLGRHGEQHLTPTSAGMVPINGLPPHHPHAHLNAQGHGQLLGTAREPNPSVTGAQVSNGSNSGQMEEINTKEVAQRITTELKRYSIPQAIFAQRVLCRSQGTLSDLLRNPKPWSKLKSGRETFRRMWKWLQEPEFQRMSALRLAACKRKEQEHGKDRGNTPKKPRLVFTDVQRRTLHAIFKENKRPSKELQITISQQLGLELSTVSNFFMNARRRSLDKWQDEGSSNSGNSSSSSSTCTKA

On to `c1ccc(CCCc2ccccn2)cc1`, for which the outcome in assay [1], in [2], in [3], in assay [4], in [5] and in assay [6] was inactive. Besides, the result in assay [7], in assay [8], in assay [9], in assay [10], in assay [11] and in assay [12] was inactive. In addition, the compound was called inactive in assay [13], in assay [14] and in assay [15]. Further, the AC50 (in general, the midpoint of the concentration-response curve, whichever way the signal moves) was 81.5 µM (active) in assay [16] and 67 µM (active) in [17].
Consider `O=C(O)c1snc(Cl)c1Cl`, for which the result in [1], in assay [2], in [4], in assay [6], in [7] and in assay [18] was inactive. Further, the compound was classed as inactive in [19], in assay [9], in [20], in assay [11], in assay [12] and in assay [13]. Besides, the result in [17] was inactive. In addition, the AC50 in [3] is 164 µM (active); in assay [8] it was 130 µM (active); in [10], 136 µM (active); in [14], 153 µM (active); in assay [15], 158 µM (active); in assay [16] it was 161 µM (active).
Take `C[Si](O[Si](C)(C)C)O[Si](C)(C)C`: the result in [1], in [2], in [3], in assay [4], in [6] and in assay [7] was inactive. Besides, the compound was called inactive in assay [8], in assay [18], in assay [19], in assay [9], in assay [20] and in assay [10]. Besides, the call in assay [11], in assay [12], in assay [13], in [14], in [15] and in assay [16] was inactive.
Take `CC1CCC(C(C)(C)O)CC1` (configuration not stated): the result in assay [1], in assay [2], in assay [3], in assay [4], in assay [6] and in assay [7] was inactive. The compound was called inactive in [8], in assay [18], in assay [19], in assay [9], in assay [20] and in [10]. For the same compound, the compound was called inactive in assay [11], in assay [12], in assay [13], in [14], in assay [15] and in assay [16]. In [17], the outcome was inactive.
Take `ClCCCl`: the outcome in [1], in [2], in assay [3], in assay [4], in assay [5] and in assay [7] was inactive. Besides, the compound was called inactive in assay [8], in assay [18], in assay [19], in assay [20], in assay [10] and in assay [11]. Besides, the compound was called inactive in [12], in assay [13], in assay [14], in assay [15], in assay [16] and in assay [17].
With `Nc1cc([N+](=O)[O-])ccc1Cl`, the result in assay [1], in assay [2], in assay [3], in [4], in [6] and in [7] was inactive. Also, the compound was called inactive in assay [8], in assay [18], in assay [19], in [9], in assay [20] and in assay [10]. For the same compound, the compound was classed as inactive in assay [11], in assay [12], in assay [13], in [14], in assay [15] and in assay [16]. Moreover, in assay [17], the result was inactive.
For `O=S(=O)(O)c1ccc(O)c2ncccc12`, the result in assay [1], in assay [2], in [3], in assay [4], in assay [5] and in assay [7] was inactive. In addition, the outcome in assay [8], in assay [18], in assay [19], in assay [9], in assay [10] and in assay [11] was inactive. The call in [12], in assay [14], in [15], in [16] and in assay [17] was inactive.
